The campaign covered roughly 5,500 compounds. About 2,000 (36%) were called active. About 18% were inconclusive and are not listed. Rule as the data show it: active = normalized growth mostly below about 0.91 (no sharp cut-off); inconclusive = no clear call, values can overlap the other calls; inactive = mostly above about 0.92. This is one part of the list.
Experiment: chemical genetic growth profiling, strain panel (AID 1159580);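 also: tested at 20 µM; growth read once vehicle control cultures reached saturation at 30 °C; 1 = growth at the plate median or of vehicle wells; lower values mean less growth of the strain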
Conditions: growth OD

Measured: normalized growth

O=C(O)CNCP(=O)(O)O
inactive: S. cerevisiae deletion strains, locus YJR075W, strain HOC1, hits give low values 1.01 | S. cerevisiae deletion strains, locus YKL009W, strain mrt4, hits give low values 1.04 | S. cerevisiae deletion strains, locus YKL068W, hits give low values 1.01 | S. cerevisiae deletion strains, locus YKL085W, strain MDH1 (second series), hits give low values 1 | S. cerevisiae deletion strains, locus YKL085W, strain MDH1, hits give low values 1 | S. cerevisiae deletion strains, locus YKL160W, strain elf1, hits give low values 1.02 | S. cerevisiae deletion strains, locus YKL190W, strain CNB1, hits give low values 1.01 | S. cerevisiae deletion strains, locus YKR001C, strain vps1, hits give low values 1.02 | S. cerevisiae deletion strains, locus YKR026C, strain gcn3, hits give low values 1.02 | S. cerevisiae deletion strains, locus YKR091W, strain srl3, hits give low values 1.01 | S. cerevisiae deletion strains, locus YLL001W, strain dnm1, hits give low values 1.02 | S. cerevisiae deletion strains, locus YLL026W, hits give low values 1.01 | S. cerevisiae deletion strains, locus YLL041C, strain sdh2, hits give low values 1.01 | S. cerevisiae deletion strains, locus YLR027C, strain aat2, hits give low values 1.01 | S. cerevisiae deletion strains, locus YLR039C, strain RIC1, hits give low values 1.03 | S. cerevisiae deletion strains, locus YLR058C, strain SHM2, hits give low values 1.01 | S. cerevisiae deletion strains, locus YLR102C, strain apc9, hits give low values 1.01 | S. cerevisiae deletion strains, locus YLR113W, strain HOG1, hits give low values 1.02 | S. cerevisiae deletion strains, locus YLR221C, strain rsa3, hits give low values 1.01 | S. cerevisiae deletion strains, locus YLR258W, strain gsy2, hits give low values 1.02 | S. cerevisiae deletion strains, locus YLR262C, strain YPT6 (second series), hits give low values 1.03 | S. cerevisiae deletion strains, locus YLR262C, strain YPT6, hits give low values 1.03 | S. cerevisiae deletion strains, locus YLR268W, strain sec22, hits give low values 1 | S. cerevisiae deletion strains, locus YLR320W, strain mms22, hits give low values 1.03 | S. cerevisiae deletion strains, locus YLR330W, strain CHS5, hits give low values 1.01 | S. cerevisiae deletion strains, locus YLR342W, strain FKS1 (second series), hits give low values 1.03 | S. cerevisiae deletion strains, locus YLR342W, strain FKS1, hits give low values 1.03 | S. cerevisiae deletion strains, locus YLR357W, strain rsc2, hits give low values 1.03 | S. cerevisiae deletion strains, locus YLR370C, strain arc18, hits give low values 1 | S. cerevisiae deletion strains, locus YLR371W, strain rom2, hits give low values 1.01 | S. cerevisiae deletion strains, locus YLR384C, strain iki3, hits give low values 0.993 | S. cerevisiae deletion strains, locus YLR418C, strain cdc73, hits give low values 1.02 | S. cerevisiae deletion strains, locus YML016C, strain PPZ1, hits give low values 1 | S. cerevisiae deletion strains, locus YML032C, strain rad52, hits give low values 1.01 | S. cerevisiae deletion strains, locus YML120C, strain ndi1, hits give low values 1.02 | S. cerevisiae deletion strains, locus YML124C, strain tub3, hits give low values 1.01 | S. cerevisiae deletion strains, locus YMR058W, strain fet3, hits give low values 1.02 | S. cerevisiae deletion strains, locus YMR078C, strain ctf18, hits give low values 1.01 | S. cerevisiae deletion strains, locus YMR125W, strain sto1, hits give low values 1.02 | S. cerevisiae deletion strains, locus YMR129W, hits give low values 1.01 | S. cerevisiae deletion strains, locus YMR205C, strain PFK2, hits give low values 1.05 | S. cerevisiae deletion strains, locus YMR223W, strain ubp8, hits give low values 1.01 | S. cerevisiae deletion strains, locus YMR231W, strain pep5, hits give low values 1 | S. cerevisiae deletion strains, locus YMR263W, strain SAP30, hits give low values 1.01 | S. cerevisiae deletion strains, locus YMR307W, strain GAS1, hits give low values 0.975 | S. cerevisiae deletion strains, locus YNL067W, strain RPL9B, hits give low values 1.02 | S. cerevisiae deletion strains, locus YNL071W, strain lat1, hits give low values 1.02 | S. cerevisiae deletion strains, locus YNL128W, strain TEP1, hits give low values 1 | S. cerevisiae deletion strains, locus YNL153C, strain GIM3, hits give low values 1 | S. cerevisiae deletion strains, locus YNL183C, strain NPR1, hits give low values 0.917 | S. cerevisiae deletion strains, locus YNL209W, strain ssb2, hits give low values 1.03 | S. cerevisiae deletion strains, locus YNL233W, strain BNI4, hits give low values 1.02 | S. cerevisiae deletion strains, locus YNL248C, strain rpa49, hits give low values 1.01 | S. cerevisiae deletion strains, locus YNL250W, strain rad50, hits give low values 1 | S. cerevisiae deletion strains, locus YNL271C, strain bni1, hits give low values 1.01 | S. cerevisiae deletion strains, locus YNL298W, strain CLA4, hits give low values 1.02 | S. cerevisiae deletion strains, locus YNL307C, strain MCK1, hits give low values 1.02 | S. cerevisiae deletion strains, locus YNL322C, strain KRE1 (second series), hits give low values 1.02 | S. cerevisiae deletion strains, locus YNL322C, strain KRE1, hits give low values 1 | S. cerevisiae deletion strains, locus YNR049C, strain mso1, hits give low values 1.02 | S. cerevisiae deletion strains, locus YNR052C, strain pop2, hits give low values 1.01 | S. cerevisiae deletion strains, locus YOL006C, strain TOP1, hits give low values 1.05 | S. cerevisiae deletion strains, locus YOL012C, strain htz1 0.788 | S. cerevisiae deletion strains, locus YOL147C, strain pex11, hits give low values 1.01 | S. cerevisiae deletion strains, locus YOR001W, strain rrp6, hits give low values 1.01 | S. cerevisiae deletion strains, locus YOR061W, strain CKA2, hits give low values 1 | S. cerevisiae deletion strains, locus YOR069W, strain VPS5, hits give low values 1.01 | S. cerevisiae deletion strains, locus YOR070C, strain gyp1, hits give low values 1.02 | S. cerevisiae deletion strains, locus YOR080W, strain dia2, hits give low values 1.01 | S. cerevisiae deletion strains, locus YOR083W, strain WHI5, hits give low values 1.01 | S. cerevisiae deletion strains, locus YOR106W, strain vam3, hits give low values 1.02 | S. cerevisiae deletion strains, locus YOR136W, strain idh2, hits give low values 1.02 | S. cerevisiae deletion strains, locus YOR144C, strain elg1, hits give low values 1.02 | S. cerevisiae deletion strains, locus YOR184W, strain ser1, hits give low values 1.02 | S. cerevisiae deletion strains, locus YOR231W, strain MKK1, hits give low values 0.977 | S. cerevisiae deletion strains, locus YOR265W, strain rbl2, hits give low values 1.01 | S. cerevisiae deletion strains, locus YOR270C, strain vph1, hits give low values 1.03 | S. cerevisiae deletion strains, locus YOR290C, strain snf2, hits give low values 1.02 | S. cerevisiae deletion strains, locus YOR316C, strain cot1, hits give low values 1.01 | S. cerevisiae deletion strains, locus YPL051W, strain arl3, hits give low values 1.02 | S. cerevisiae deletion strains, locus YPL055C, strain LGE1, hits give low values 0.987 | S. cerevisiae deletion strains, locus YPL078C, strain atp4, hits give low values 1.02 | S. cerevisiae deletion strains, locus YPL106C, strain sse1, hits give low values 1.02 | S. cerevisiae deletion strains, locus YPL240C, strain hsp82, hits give low values 1.02 | S. cerevisiae deletion strains, locus YPL241C, strain CIN2, hits give low values 0.999 | S. cerevisiae deletion strains, locus YPL256C, strain CLN2, hits give low values 0.962 | S. cerevisiae deletion strains, locus YPR119W, strain clb2, hits give low values 1.01 | S. cerevisiae deletion strains, locus YPR141C, strain kar3, hits give low values 1.02 | S. cerevisiae deletion strains, locus YPR163C, strain tif3, hits give low values 1.01 | S. cerevisiae deletion strains, locus YPR167C, strain met16, hits give low values 1.02 | S. cerevisiae deletion strains, strain wtn01, hits give low values 1.01 | S. cerevisiae strains, strain wild type, hits give low values 0.997

Reference: PubChem BioAssay AID1159580 (chemical genetic matrix, 2015)
